# Measurements reported in the supplement of paper PMC8728848.
# The entries come from a sample that favours the strongest signals as a whole.
# Assays:
# Assay in all cases: glycan array binding signal (z-score within array); higher = stronger binding
# Conditions in all cases: glycan notation: IUPAC condensed, linker removed
# GlcNAc(b1-3)Gal(b1-4)Glc = biological target: GlcNAc(b1-3)Gal(b1-4)Glc
# Summary of the method: (§1)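 Glycan array data were curated from 3228 arrays in the Consortium for Functional Glycomics database and kept only where the protein sequence was available. Glycan names were converted to IUPAC-condensed notation, and columns mapping to the same glycan were averaged. The binding signal is a within-array Z-score, averaged across arrays of the same protein sequence at different concentrations or buffers and across linkers. Negative Z-scores can be read as non-binding.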
# [1] = biological target: GlcNAc(b1-3)Gal(b1-4)GlcNAc(b1-2)Man(a1-3)[GlcNAc(b1-3)Gal(b1-4)GlcNAc(b1-2)Man(a1-6)]Man(b1-4)GlcNAc(b1-4)[Fuc(a1-6)]GlcNAc
# Summary of the method: as §1
# [2] = biological target: GlcNAc(b1-3)Gal(b1-4)GlcNAc(b1-3)Gal(b1-4)GlcNAc
# Summary of the method: as §1
# [3] = biological target: GlcNAc(b1-3)Gal(b1-4)GlcNAc(b1-3)Gal(b1-4)GlcNAc(b1-2)Man(a1-3)[GlcNAc(b1-3)Gal(b1-4)GlcNAc(b1-3)Gal(b1-4)GlcNAc(b1-2)Man(a1-6)]Man(b1-4)GlcNAc(b1-4)GlcNAc
# Summary of the method: as §1
# [4] = biological target: GlcNAc(b1-3)Gal(b1-4)GlcNAc(b1-3)Gal(b1-4)GlcNAc(b1-2)Man(a1-3)[GlcNAc(b1-3)Gal(b1-4)GlcNAc(b1-3)Gal(b1-4)GlcNAc(b1-2)Man(a1-6)]Man(b1-4)GlcNAc(b1-4)[Fuc(a1-6)]GlcNAc
# Summary of the method: as §1
# [5] = biological target: GlcNAc(b1-3)Gal(b1-4)GlcNAc(b1-3)Gal(b1-4)GlcNAc(b1-2)[GlcNAc(b1-3)Gal(b1-4)GlcNAc(b1-3)Gal(b1-4)GlcNAc(b1-6)]Man(a1-6)[GlcNAc(b1-3)Gal(b1-4)GlcNAc(b1-3)Gal(b1-4)GlcNAc(b1-2)Man(a1-3)]Man(b1-4)GlcNAc(b1-4)[Fuc(a1-6)]GlcNAc
# Summary of the method: as §1
# [6] = biological target: GlcNAc(b1-3)Gal(b1-4)GlcNAc(b1-3)Gal(b1-4)GlcNAc(b1-3)Gal(b1-4)GlcNAc(b1-2)Man(a1-3)[GlcNAc(b1-3)Gal(b1-4)GlcNAc(b1-3)Gal(b1-4)GlcNAc(b1-3)Gal(b1-4)GlcNAc(b1-2)Man(a1-6)]Man(b1-4)GlcNAc(b1-4)GlcNAc
# Summary of the method: as §1
# [7] = biological target: GlcNAc(b1-3)Gal(b1-4)GlcNAc(b1-3)Gal(b1-4)GlcNAc(b1-3)Gal(b1-4)GlcNAc(b1-2)Man(a1-3)[GlcNAc(b1-3)Gal(b1-4)GlcNAc(b1-3)Gal(b1-4)GlcNAc(b1-3)Gal(b1-4)GlcNAc(b1-2)Man(a1-6)]Man(b1-4)GlcNAc(b1-4)[Fuc(a1-6)]GlcNAc
# Summary of the method: as §1
# [8] = biological target: GlcNAc(b1-3)Gal(b1-4)GlcNAc(b1-3)Gal(b1-4)GlcNAc(b1-3)Gal(b1-4)GlcNAc(b1-2)[GlcNAc(b1-3)Gal(b1-4)GlcNAc(b1-3)Gal(b1-4)GlcNAc(b1-3)Gal(b1-4)GlcNAc(b1-6)]Man(a1-6)[GlcNAc(b1-3)Gal(b1-4)GlcNAc(b1-3)Gal(b1-4)GlcNAc(b1-3)Gal(b1-4)GlcNAc(b1-2)Man(a1-3)]Man(b1-4)GlcNAc(b1-4)[Fuc(a1-6)]GlcNAc
# Summary of the method: as §1
# [9] = biological target: GlcNAc(b1-3)Gal(b1-4)GlcNAc(b1-3)Gal(b1-4)GlcNAc(b1-3)Gal(b1-4)GlcNAc(b1-3)Gal(b1-4)GlcNAc(b1-2)Man(a1-3)[GlcNAc(b1-3)Gal(b1-4)GlcNAc(b1-3)Gal(b1-4)GlcNAc(b1-3)Gal(b1-4)GlcNAc(b1-3)Gal(b1-4)GlcNAc(b1-2)Man(a1-6)]Man(b1-4)GlcNAc(b1-4)GlcNAc
# Summary of the method: as §1
# [10] = biological target: GlcNAc(b1-3)Gal(b1-4)GlcNAc(b1-3)Gal(b1-4)GlcNAc(b1-3)Gal(b1-4)GlcNAc(b1-3)Gal(b1-4)GlcNAc(b1-2)Man(a1-3)[GlcNAc(b1-3)Gal(b1-4)GlcNAc(b1-3)Gal(b1-4)GlcNAc(b1-3)Gal(b1-4)GlcNAc(b1-3)Gal(b1-4)GlcNAc(b1-2)Man(a1-6)]Man(b1-4)GlcNAc(b1-4)[Fuc(a1-6)]GlcNAc
# Summary of the method: as §1
# [11] = biological target: GlcNAc(b1-3)Gal(b1-4)GlcNAc(b1-3)Gal(b1-4)GlcNAc(b1-3)Gal(b1-4)GlcNAc(b1-3)Gal(b1-4)GlcNAc(b1-2)[GlcNAc(b1-3)Gal(b1-4)GlcNAc(b1-3)Gal(b1-4)GlcNAc(b1-3)Gal(b1-4)GlcNAc(b1-3)Gal(b1-4)GlcNAc(b1-6)]Man(a1-6)[GlcNAc(b1-3)Gal(b1-4)GlcNAc(b1-3)Gal(b1-4)GlcNAc(b1-3)Gal(b1-4)GlcNAc(b1-3)Gal(b1-4)GlcNAc(b1-2)Man(a1-3)]Man(b1-4)GlcNAc(b1-4)[Fuc(a1-6)]GlcNAc
# Summary of the method: as §1
# [12] = biological target: GlcNAc(b1-3)Gal(b1-4)GlcNAc(b1-6)[GlcNAc(b1-3)Gal(b1-3)]GalNAc
# Summary of the method: as §1
# [13] = biological target: GlcNAc(b1-3)[GlcNAc(b1-6)]GalNAc
# Summary of the method: as §1
# [14] = biological target: GlcNAc(b1-4)GlcNAc(b1-4)GlcNAc(b1-4)GlcNAc(b1-4)GlcNAc(b1-4)GlcNAc
# Summary of the method: as §1
# [15] = biological target: GlcNAc(b1-6)Gal(b1-4)GlcNAc
# Summary of the method: as §1
# [16] = biological target: Kdn(a2-3)Gal(b1-4)[Fuc(a1-3)]GlcNAc
# Summary of the method: as §1
# Neu5Ac(a2-3)Gal = biological target: Neu5Ac(a2-3)Gal
# Summary of the method: as §1
# [17] = biological target: Neu5Ac(a2-3)Gal(b1-4)GlcNAc(b1-2)Man
# Summary of the method: as §1
# [18] = biological target: Neu5Ac(a2-3)Gal(b1-4)GlcNAc(b1-2)[Neu5Ac(a2-3)Gal(b1-4)GlcNAc(b1-4)]Man(a1-3)[GlcNAc(b1-4)][Neu5Ac(a2-3)Gal(b1-4)GlcNAc(b1-2)[Neu5Ac(a2-3)Gal(b1-4)GlcNAc(b1-6)]Man(a1-6)]Man(b1-4)GlcNAc(b1-4)GlcNAc
# Summary of the method: as §1
# [19] = biological target: Neu5Ac(a2-3)Gal(b1-4)[Fuc(a1-3)]GlcNAc(b1-3)Gal(b1-4)[Fuc(a1-3)]GlcNAc(b1-3)Gal(b1-4)[Fuc(a1-3)]GlcNAc
# Summary of the method: as §1
# [20] = biological target: Neu5Ac(a2-3)GalNAc(b1-4)GlcNAc
# Summary of the method: as §1
# [21] = biological target: Neu5Ac(a2-6)Gal(b1-4)GlcNAc(b1-2)Man(a1-3)[Gal(b1-4)GlcNAc(b1-2)Man(a1-6)]Man(b1-4)GlcNAc(b1-4)GlcNAc
# Summary of the method: as §1
# [22] = biological target: Neu5Ac(a2-6)Gal(b1-4)GlcNAc(b1-2)Man(a1-3)[Man(a1-6)]Man(b1-4)GlcNAc(b1-4)GlcNAc
# Summary of the method: as §1
binder,measurement,setting,value
"PVL (Psathyrella velutina), Q309D1_9AGAR (protein) MSVVVISQALPVPTRIPGVADLVGFGNGGVYIIRNSLLIQVVKVINNFGYDAGGWRVEKHVRLLADTTGDNQPDVVGFGENGVWISTNNGNNTFVDPPKMVLANFAYAAGGWRVEKHIRFMADLRKTGRADIVGFGDGGIYISRNNGGGQFAPAQLALNNFGYAQGWRLDRHLRFLADVTGDGLLDVVGFGENQVYIARNSGNGTFQPAQAVVNNFCIGAGGWTISAHPRVVADLTGDRKADILGFGVAGVYTSLNNGNGTFGAVNLVLKDFGVNSGWRVEKHVRCVSSLTNKKVGDIIGFGDAGVYVALNNGNGTFGPVKRVIDNFGYNQGWRVDKHPRFVVDLTGDGCADIVGFGENSVWACMNKGDGTFGPIMKLIDDMTVSKGWTLQKTVRYAANLYL",glycan array binding signal (z-score),GlcNAc(b1-3)Gal(b1-4)Glc,4.07
same,glycan array binding signal (z-score),[1],3.27
same,glycan array binding signal (z-score),[2],4.46
same,glycan array binding signal (z-score),[3],3.34
same,glycan array binding signal (z-score),[4],4.03
same,glycan array binding signal (z-score),[5],4.69
same,glycan array binding signal (z-score),[6],4.58
same,glycan array binding signal (z-score),[7],4.34
same,glycan array binding signal (z-score),[8],5.13
same,glycan array binding signal (z-score),[9],4.45
same,glycan array binding signal (z-score),[10],4.27
same,glycan array binding signal (z-score),[11],5.12
same,glycan array binding signal (z-score),[12],2.71
same,glycan array binding signal (z-score),[13],1.1
same,glycan array binding signal (z-score),[14],0.53
same,glycan array binding signal (z-score),[15],0.714
same,glycan array binding signal (z-score),[16],-0.363
same,glycan array binding signal (z-score),Neu5Ac(a2-3)Gal,-0.341
same,glycan array binding signal (z-score),[17],-0.35
same,glycan array binding signal (z-score),[18],-0.201
same,glycan array binding signal (z-score),[19],-0.297
same,glycan array binding signal (z-score),[20],-0.351
same,glycan array binding signal (z-score),[21],-0.362
same,glycan array binding signal (z-score),[22],-0.349
